Data reported in PubChem BioAssay (NCATS).
Records with an inconclusive call do not appear. Where a call stands in place of a potency, no number is given. Calls of active or inactive are those of the source. Unless noted, calls come from the whole dose curve; as a rule, active = well fitted curve in the direction sought with a large enough effect; inconclusive = small, poorly fitted or top-dose-only effect, or another doubt; inactive = no such curve, though single readings can be large; an effect the other way counts as inactive or inconclusive.

What was measured:
[1] = biological target: Tumor susceptibility gene 101 protein (Homo sapiens) (UniProt Q99816); test: qHTS Validation Assay for Iinhibitors of HIV-1 Budding by Blocking the Interaction of PTAP/TSG101 (AID 485342; calls by dose curve)
How it was run: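 Tsg101 binding domain (10 uM final) in pH 7.5 HEPES/NaCl/Tween 20/EDTA/TCEP buffer was mixed with pin-transferred compounds, then FITC-labeled PTAP peptide (50 nM final) was added; after 20 min at r.t., fluorescence polarization was read.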

[2] = qHTS Validation Assay to Find Inhibitors of Chronic Active B-Cell Receptor Signaling (AID 485345; active = well fitted curve in the direction sought with a large enough effect in the main read-out, with a control signal flat, not every such curve was filed as active)
How it was run: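 TMD8 ABC-DLBCL cells with dox-inducible green luciferase–IκBα fusion and red native luciferase; compounds 46 uM–3 nM, 4 h at 37C with doxycycline in 0.5% FBS IMDM. Green/red ratio normalized to basal and 10 uM MG-132.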

[3] = biological target: ATP-dependent 6-phosphofructokinase (Trypanosoma brucei brucei) (UniProt O15648); test: qHTS Validation Assay to Find Inhibitors of T. brucei phosphofructokinase (AID 485368); note: potency is the fitted concentration of half-maximal effect
How it was run: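 Compounds (up to 57 uM, titration series) were pinned into substrate buffer, then 1.25 nM PFK added; after 45 min at room temperature, ADP product was quantified by ADP-Glo luminescence and concentration-response curves fitted.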

[4] = Quantitative high throughput screen for delayed death inhibitors of the malarial parasite plastid, 96 hour incubation (AID 488745); note: nearly all actives have a fitted effect of over 70% in size; note: potency is the fitted concentration of half-maximal effect
How it was run: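 Infected erythrocytes were added to compound in Albumax-supplemented RPMI 1640 at 0.1% parasitemia and 2% hematocrit (final), incubated 96 h at 37 C under 5% CO2, then luciferase reagent was added and luminescence measured.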

[5] = Quantitative high throughput screen for delayed death inhibitors of the malarial parasite plastid, 48 hour incubation (AID 488752); note: nearly all actives have a fitted effect of over 65% in size; note: potency is the fitted concentration of half-maximal effect
How it was run: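 Readout is firefly luciferase luminescence from a reporter integrated into the parasite genome, with lower signal taken as inhibited growth. Infected red cells (0.1% parasitemia, 2% hematocrit final) are cultured with compound for one 48 h cycle at 37 C.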

[6] = biological target: Thioredoxin reductase 1, cytoplasmic (Rattus norvegicus) (UniProt O89049); test: qHTS Assay for Substrates of Mammalian Selenoprotein Thioredoxin Reductase 1 (TrxR1) (AID 488772);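 note: NADPH fluorescence in the first read after selenite addition and not the 8 min delta; series mostly up to about 57 µM; a drop in NADPH fluorescence below the no-compound background marks a TrxR1 substrate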
How it was run: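 Quantitative HTS in Tris-HCl buffer at pH 7.5 with EDTA and Tween-20, using rat TrxR1, 400 uM NADPH and 400 uM selenite (final). A fall in initial NADPH fluorescence relative to background marked substrate behaviour.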

[7] = biological target: Thioredoxin reductase 1, cytoplasmic (Rattus norvegicus) (UniProt O89049); test: qHTS Assay for Inhibitors of Mammalian Selenoprotein Thioredoxin Reductase 1 (TrxR1) (AID 488773);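 note: drop in NADPH fluorescence over an 8 min run after selenite addition; series mostly up to about 57 µM; nearly all actives have a fitted effect of over 40% in size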
How it was run: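 Steps: enzyme (90 nM) plus NADPH (400 uM final), 5 min at ~22 deg C; compound added, 15 min; selenite (400 uM final) added; fluorescence followed for 8 min. Concentration-response curves derived from the normalized delta values.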

[8] = biological target: M-phase phosphoprotein 8 (Homo sapiens) (UniProt Q99549); test: qHTS Validation Assay for Inhibitors for MPP8 Chromodomain Interactions with Methylated Histone Tails (AID 488949);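 note: AlphaScreen signal from MPP8 chromodomain bound to biotinylated H3K9me3 peptide; top concentration of the series differs between compounds; nearly all actives have a fitted effect of over 55% in size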
How it was run: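 MPP8 (50 nM) was preincubated with biotinylated H3(1-18)K9me3 peptide (50 nM) in PBS pH 7.4, 0.01% Tween-20 for 30 min at room temperature, then with compounds for 30 min; binding was detected by AlphaScreen.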

[9] = biological target: Methanococcus maripaludis chaperonin (MmCpn) (UniProt Q6LX38); test: High-Throughput Screening for Modulators of Cytosolic Chaperonin Activity: MmCpn Primary Screen (AID 488978);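 note: 50 nM MmCpn enzyme hydrolysing 30 µM ATP at 37 °C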
How it was run: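 MmCpn (50 nM final) was preincubated with compound 5 min at RT, then 30 uM ATP (final) was added and the reaction ran 10 min at 37C. ADP produced was detected by Transcreener HTRF (ex 320 nm; em 590/665 nm).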

[10] = biological target: Transient receptor potential cation channel subfamily V member 1 (Homo sapiens) (UniProt Q8NER1); test: HTS Assay for Compounds that Act as Enhancers of the Vanilloid Receptor 1 (AID 488979)
How it was run: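 TRPV1-expressing cells loaded with Fluo-8 calcium dye; compounds added and calcium influx read kinetically for 3 min (agonist phase), then capsaicin at EC20 added and read 2 min more for enhancement. Fluorescence ex 480/em 520 nm.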

[11] = biological target: Thyrotropin receptor (Homo sapiens) (UniProt P16473); test: qHTS Assay for Antagonists of the Thyroid Stimulating Hormone Receptor (AID 488980); note: series mostly up to about 58 µM
How it was run: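 HEK293 cells transfected with human TSHR, suspended in HEPES-buffered HBSS with 70 uM RO 20-1724, were treated with compounds plus TSH at EC80 (4 nM final). cAMP was measured by competitive HTRF (cryptate anti-cAMP antibody, cAMP-d2 acceptor).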

[12] = biological target: D(1A) dopamine receptor (Homo sapiens) (UniProt P21728); test: HTS Assay for Allosteric Agonists of the Human D1 Dopamine Receptor: Primary Screen for Agonists (AID 488981); note: potency is the fitted concentration of half-maximal effect
How it was run: (§1)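 Tetracycline-induced HEK293 T-REx cells force-coupled to calcium signalling were incubated overnight at 30 C and dye-loaded at room temperature. Calcium flux over 180 s after compound addition flagged agonists; a further 180 s read after EC20 dopamine flagged potentiators.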

[13] = biological target: D(1A) dopamine receptor (Homo sapiens) (UniProt P21728); test: HTS Assay for Allosteric Agonists of the Human D1 Dopamine Receptor: Primary Screen for Potentiators (AID 488982)
How it was run: as §1

[14] = biological target: D(1A) dopamine receptor (Homo sapiens) (UniProt P21728); test: HTS Assay for Allosteric Agonists of the Human D1 Dopamine Receptor: Primary Screen for Antagonists (AID 488983);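 note: calcium flux response to an EC80 dopamine challenge measured with no-wash dye; nearly all actives have a fitted effect of over 65% in size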
How it was run: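 Cells are induced with tetracycline and incubated overnight at 30 C, then loaded with calcium dye for 30 to 90 minutes at room temperature. Compound addition is followed by a 180 s read, then an EC80 dopamine addition and another 180 s read.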

[15] = biological target: ATP-dependent 6-phosphofructokinase (Trypanosoma brucei brucei) (UniProt O15648); test: qHTS Assay to Find Inhibitors of T. brucei phosphofructokinase: hit validation (AID 492961);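 note: luminescence reports ADP formed as PFK phosphorylates fructose-6-phosphate with ATP; series mostly up to about 51 µM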
How it was run: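 Percent activity derived from corrected luminescence, normalized between 0x and 1x enzyme controls, then fitted to concentration-response curves. Conditions: 1.25 nM PFK, 0.1 mM ATP, 0.5 mM F6P, 45 min RT.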

[16] = Validation screen for small molecules that induce genotoxicity in human embryonic kidney (HEK293T) cells expressing luciferase-tagged ELG1 (AID 493106)
How it was run: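 Luminescence from an ELG1-luciferase fusion serves as the read-out, rising when genetic stress elevates ELG1 protein. HEK293T reporter cells (2,000 per well) received 23 nL compound, incubated 16 hr at 37 °C, then ONE-Glo for 30 min at room temperature.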

[17] = biological target: Thyrotropin-releasing hormone receptor (Homo sapiens) (UniProt P34981); test: qHTS for Small Molecule Agonists and Allosteric Enhancers of Human TRH Receptor: Validation Screen for Agonists (AID 493127;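 active = calcium activation more than 3 SD above the typical response in the agonist read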;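 note: intracellular calcium rise by fluo-8 fluorescence before TRH EC20 addition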); settings: TRH receptor agonist cell assay; at 2 µM; stronger effect = higher value
How it was run: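 Cells 2000/well, 10% FCS, 18 h 33.5C/5% CO2 → fluo-8 Ca dye, RT 30 min–1.5 h → FDSS baseline 10 × 1 s → compound added → 230 cycles (1 s/cycle) agonist mode. TRH controls.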

[18] = Nrf2 qHTS screen for inhibitors: Validation (AID 493153; active = well fitted inhibition curve with a large enough effect in the main read-out, with a control signal flat, not every such curve was filed as active); settings: viability change: measured here: cytotoxicity max response
How it was run: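 Luminescence from an ARE-firefly luciferase reporter in A549 cells gives Nrf2 inhibition; an earlier CellTiter-Fluor fluorescent read flags cytotoxicity. Cells in 5% FBS OPTI-MEM received compound dilution series for 18-24 h at 37°C.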

[19] = biological target: Chromobox protein homolog 1 (Homo sapiens) (UniProt P83916); test: qHTS Validation Assay for Inhibitors of HP1-beta Chromodomain Interactions with Methylated Histone Tails (AID 488953);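 note: loss of AlphaScreen luminescence from HP1-beta binding biotinylated H3K9me3 peptide; series mostly up to about 110 µM; nearly all actives have a fitted effect of over 50% in size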
How it was run: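 50 nM HP1-beta + 50 nM biotin-H3(1-18)K9me3, PBS pH 7.4, 0.01% Tween-20, 30 min RT; compound added, 30 min RT; AlphaScreen beads 10 ug/mL final, 30 min dark; luminescence read.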

[20] = biological target: ATPase family AAA domain-containing protein 5 (Homo sapiens) (UniProt Q96QE3); test: Validation screen for small molecules that inhibit ELG1-dependent DNA repair in human embryonic kidney (HEK293T) cells expressing luciferase-tagged ELG1 (AID 493107);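 note: cells co-treated with the DNA-damaging agent 5-fluorouridine alongside compound; series mostly up to about 46 µM; inhibitors lower the ELG1-luciferase luminescence signal; nearly all actives have a fitted effect of over 70% in size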
How it was run: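 Luminescence from ONE-Glo, developed 30 min at room temperature, served as read-out of ELG1-luciferase levels. Beforehand, reporter HEK293T cells received 5-fluorouridine plus test compound for 16 hr at 37 °C.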

ATP-dependent 6-phosphofructokinase (Trypanosoma brucei brucei), sequence (O15648 whole entry, looked up): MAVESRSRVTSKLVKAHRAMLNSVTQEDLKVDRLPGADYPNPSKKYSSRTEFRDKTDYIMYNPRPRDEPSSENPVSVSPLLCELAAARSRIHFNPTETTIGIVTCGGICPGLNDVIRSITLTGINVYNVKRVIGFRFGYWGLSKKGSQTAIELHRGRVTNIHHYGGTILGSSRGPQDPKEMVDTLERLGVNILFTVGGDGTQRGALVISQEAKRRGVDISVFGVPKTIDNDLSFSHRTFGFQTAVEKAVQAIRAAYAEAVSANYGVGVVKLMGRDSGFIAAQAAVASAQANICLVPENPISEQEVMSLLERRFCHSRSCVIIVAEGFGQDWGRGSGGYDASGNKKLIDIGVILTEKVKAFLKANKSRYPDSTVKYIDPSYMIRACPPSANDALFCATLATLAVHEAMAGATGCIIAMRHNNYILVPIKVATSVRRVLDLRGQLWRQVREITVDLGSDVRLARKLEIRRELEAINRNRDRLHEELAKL
Thyrotropin-releasing hormone receptor (Homo sapiens), sequence (P34981 whole entry, looked up): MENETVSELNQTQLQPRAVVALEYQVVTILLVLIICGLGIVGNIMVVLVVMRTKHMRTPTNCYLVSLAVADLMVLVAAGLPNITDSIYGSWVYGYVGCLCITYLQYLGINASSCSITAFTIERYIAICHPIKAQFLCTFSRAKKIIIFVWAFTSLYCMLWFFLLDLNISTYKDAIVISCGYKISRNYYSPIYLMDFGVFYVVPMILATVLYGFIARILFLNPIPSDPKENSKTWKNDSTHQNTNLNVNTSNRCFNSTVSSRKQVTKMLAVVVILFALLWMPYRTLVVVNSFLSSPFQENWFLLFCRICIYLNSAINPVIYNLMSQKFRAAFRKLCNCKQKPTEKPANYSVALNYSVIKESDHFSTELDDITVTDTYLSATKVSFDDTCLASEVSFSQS
Tumor susceptibility gene 101 protein (Homo sapiens), sequence (Q99816 whole entry, looked up, the tested form may be a part): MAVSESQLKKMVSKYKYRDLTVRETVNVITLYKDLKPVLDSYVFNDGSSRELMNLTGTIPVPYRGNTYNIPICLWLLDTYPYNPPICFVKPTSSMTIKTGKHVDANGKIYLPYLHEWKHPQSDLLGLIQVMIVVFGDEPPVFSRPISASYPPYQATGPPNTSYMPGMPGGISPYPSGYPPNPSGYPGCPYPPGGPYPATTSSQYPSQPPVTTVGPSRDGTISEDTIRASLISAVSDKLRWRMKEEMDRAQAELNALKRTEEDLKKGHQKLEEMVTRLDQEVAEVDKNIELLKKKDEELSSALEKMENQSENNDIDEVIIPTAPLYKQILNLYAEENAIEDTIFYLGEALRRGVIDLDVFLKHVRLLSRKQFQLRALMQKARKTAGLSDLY
Methanococcus maripaludis chaperonin (MmCpn), sequence (Q6LX38 1-543): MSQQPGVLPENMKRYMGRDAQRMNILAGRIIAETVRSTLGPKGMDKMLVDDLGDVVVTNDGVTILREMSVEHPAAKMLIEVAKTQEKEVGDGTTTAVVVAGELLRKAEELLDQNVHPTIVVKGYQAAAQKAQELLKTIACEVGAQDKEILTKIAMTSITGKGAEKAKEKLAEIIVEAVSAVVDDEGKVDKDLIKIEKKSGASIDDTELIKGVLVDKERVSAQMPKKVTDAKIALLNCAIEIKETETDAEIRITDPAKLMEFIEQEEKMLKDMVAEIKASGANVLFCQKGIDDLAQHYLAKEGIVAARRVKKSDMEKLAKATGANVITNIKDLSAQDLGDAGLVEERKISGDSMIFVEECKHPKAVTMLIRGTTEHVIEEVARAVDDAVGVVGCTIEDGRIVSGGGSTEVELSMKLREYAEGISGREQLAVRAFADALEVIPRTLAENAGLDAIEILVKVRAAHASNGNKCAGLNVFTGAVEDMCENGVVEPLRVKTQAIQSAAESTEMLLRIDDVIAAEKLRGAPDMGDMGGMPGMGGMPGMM
Thyrotropin receptor (Homo sapiens), sequence (P16473 whole entry, looked up): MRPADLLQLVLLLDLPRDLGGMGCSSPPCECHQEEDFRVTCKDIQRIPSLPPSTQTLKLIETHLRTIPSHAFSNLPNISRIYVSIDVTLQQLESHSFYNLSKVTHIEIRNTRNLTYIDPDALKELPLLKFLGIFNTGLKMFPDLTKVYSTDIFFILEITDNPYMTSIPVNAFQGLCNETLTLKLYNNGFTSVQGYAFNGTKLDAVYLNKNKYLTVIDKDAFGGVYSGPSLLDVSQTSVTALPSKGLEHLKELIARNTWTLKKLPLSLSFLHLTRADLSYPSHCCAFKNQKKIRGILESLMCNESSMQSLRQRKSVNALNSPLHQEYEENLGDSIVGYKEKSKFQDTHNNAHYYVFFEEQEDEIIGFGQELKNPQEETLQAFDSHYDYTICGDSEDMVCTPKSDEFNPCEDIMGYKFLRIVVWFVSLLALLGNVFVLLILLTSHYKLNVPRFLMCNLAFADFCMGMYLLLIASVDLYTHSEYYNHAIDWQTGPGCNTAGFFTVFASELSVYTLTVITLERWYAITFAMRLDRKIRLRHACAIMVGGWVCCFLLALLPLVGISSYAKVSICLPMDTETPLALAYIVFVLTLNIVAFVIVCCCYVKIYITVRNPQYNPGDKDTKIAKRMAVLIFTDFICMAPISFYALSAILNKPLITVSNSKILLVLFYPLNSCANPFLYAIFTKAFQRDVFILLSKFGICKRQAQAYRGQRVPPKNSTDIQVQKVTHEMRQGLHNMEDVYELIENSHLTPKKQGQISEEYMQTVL
D(1A) dopamine receptor (Homo sapiens), sequence (P21728 whole entry, looked up): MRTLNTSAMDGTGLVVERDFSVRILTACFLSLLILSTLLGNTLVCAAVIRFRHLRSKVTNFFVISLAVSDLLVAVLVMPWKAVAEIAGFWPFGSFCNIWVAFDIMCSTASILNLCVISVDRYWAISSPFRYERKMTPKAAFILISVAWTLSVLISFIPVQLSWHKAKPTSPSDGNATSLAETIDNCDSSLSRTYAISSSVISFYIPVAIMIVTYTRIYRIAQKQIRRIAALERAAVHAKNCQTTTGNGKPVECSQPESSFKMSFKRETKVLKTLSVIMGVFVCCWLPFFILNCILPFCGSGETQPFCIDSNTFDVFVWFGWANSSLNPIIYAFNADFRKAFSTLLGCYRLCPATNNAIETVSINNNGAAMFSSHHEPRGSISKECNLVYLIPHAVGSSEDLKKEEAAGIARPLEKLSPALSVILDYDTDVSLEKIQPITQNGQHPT
Transient receptor potential cation channel subfamily V member 1 (Homo sapiens), sequence (Q8NER1 whole entry, looked up): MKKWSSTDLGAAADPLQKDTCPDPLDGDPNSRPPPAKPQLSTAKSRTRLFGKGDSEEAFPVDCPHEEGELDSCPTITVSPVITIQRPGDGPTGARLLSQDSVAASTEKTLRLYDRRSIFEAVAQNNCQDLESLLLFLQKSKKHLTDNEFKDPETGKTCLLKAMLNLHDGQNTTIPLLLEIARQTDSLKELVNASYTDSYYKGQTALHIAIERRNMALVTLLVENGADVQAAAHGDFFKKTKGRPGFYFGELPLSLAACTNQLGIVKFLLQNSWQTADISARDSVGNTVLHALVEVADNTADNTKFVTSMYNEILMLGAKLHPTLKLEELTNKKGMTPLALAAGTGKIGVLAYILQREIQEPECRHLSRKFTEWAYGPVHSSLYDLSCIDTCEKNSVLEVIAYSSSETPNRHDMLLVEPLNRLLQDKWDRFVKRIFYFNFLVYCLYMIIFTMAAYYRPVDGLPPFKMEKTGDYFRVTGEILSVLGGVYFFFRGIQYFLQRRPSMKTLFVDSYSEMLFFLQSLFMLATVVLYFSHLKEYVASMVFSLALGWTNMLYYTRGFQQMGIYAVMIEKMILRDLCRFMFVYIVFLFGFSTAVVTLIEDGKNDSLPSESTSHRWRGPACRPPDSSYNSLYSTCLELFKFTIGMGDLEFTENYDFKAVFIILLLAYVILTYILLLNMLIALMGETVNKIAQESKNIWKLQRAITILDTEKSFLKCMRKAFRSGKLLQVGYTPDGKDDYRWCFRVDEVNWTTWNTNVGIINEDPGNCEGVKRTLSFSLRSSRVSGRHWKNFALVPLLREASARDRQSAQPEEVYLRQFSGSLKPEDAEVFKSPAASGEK
Chromobox protein homolog 1 (Homo sapiens), sequence (P83916 whole entry, looked up): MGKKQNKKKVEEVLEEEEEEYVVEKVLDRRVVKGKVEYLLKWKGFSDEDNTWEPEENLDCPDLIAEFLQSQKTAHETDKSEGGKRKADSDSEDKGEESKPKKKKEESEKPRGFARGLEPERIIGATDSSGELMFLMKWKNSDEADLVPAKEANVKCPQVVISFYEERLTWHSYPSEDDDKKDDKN
Thioredoxin reductase 1, cytoplasmic (Rattus norvegicus), sequence (O89049 whole entry, looked up): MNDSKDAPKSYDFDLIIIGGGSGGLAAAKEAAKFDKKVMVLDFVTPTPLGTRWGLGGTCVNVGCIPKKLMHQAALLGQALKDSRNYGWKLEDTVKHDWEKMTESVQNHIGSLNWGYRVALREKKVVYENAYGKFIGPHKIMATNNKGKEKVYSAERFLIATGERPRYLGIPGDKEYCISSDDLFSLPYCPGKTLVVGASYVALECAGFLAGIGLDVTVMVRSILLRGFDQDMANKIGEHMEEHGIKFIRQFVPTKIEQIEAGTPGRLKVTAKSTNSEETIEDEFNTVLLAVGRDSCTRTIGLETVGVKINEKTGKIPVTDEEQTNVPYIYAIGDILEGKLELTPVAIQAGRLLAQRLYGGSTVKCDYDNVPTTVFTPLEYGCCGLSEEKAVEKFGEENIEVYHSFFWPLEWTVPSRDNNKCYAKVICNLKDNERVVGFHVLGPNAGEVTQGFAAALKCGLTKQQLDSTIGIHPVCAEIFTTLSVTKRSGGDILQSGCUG

SMILES: O=C1CCC(c2ccc(-n3ccnc3)cc2)=NN1
- outcome [1]: inactive
- outcome [2]: inactive
- Potency [3]: inactive
- Potency [4]: inactive
- Potency [5]: inactive
- outcome [6]: inactive
- outcome [7]: inactive
- Potency [8]: inactive
- outcome [9]: inactive
- outcome [10]: inactive
- outcome [11]: inactive
- Potency [12]: inactive
- outcome [13]: inactive
- Potency [14]: inactive
- outcome [15]: inactive
- outcome [16]: inactive
- activation [17]: 0.188% (inactive)
- outcome [18]: inactive
- viability change [18]: 9.43%

SMILES: CC(CCc1ccccc1)NCC(O)c1ccc(O)c(C(N)=O)c1 (stereo not given)
- outcome [1]: inactive
- outcome [2]: inactive
- Potency [3]: inactive
- Potency [5]: 13.1 µM (active)
- outcome [6]: inactive
- outcome [7]: inactive
- Potency [8]: inactive
- Potency [19]: inactive
- outcome [9]: inactive
- outcome [10]: inactive
- Potency [12]: inactive
- outcome [13]: inactive
- Potency [14]: inactive
- outcome [16]: inactive
- activation [17]: 0.875% (inactive)
- outcome [18]: inactive
- viability change [18]: -13.8%

SMILES: CNCCC=C1c2ccccc2CCc2ccccc21
- outcome [1]: inactive
- Potency [3]: inactive
- outcome [6]: inactive
- outcome [7]: inactive
- Potency [8]: inactive
- Potency [19]: inactive
- outcome [9]: inactive
- outcome [11]: inactive
- Potency [12]: 20 µM (active)
- outcome [13]: inactive
- outcome [15]: inactive
- outcome [16]: inactive
- activation [17]: 0.625% (inactive)

SMILES: C#C[C@]1(OC(C)=O)CC[C@H]2[C@@H]3CCC4=C[C@@H](OC(C)=O)CC[C@@H]4[C@H]3CC[C@@]21C
- outcome [15]: inactive

SMILES: CN(C)CCCOc1nn(Cc2ccccc2)c2ccccc12
- outcome [15]: inactive

SMILES: CC(C)COC(=O)OCN1C(=O)CN(CCN2CC(=O)N(COC(=O)OCC(C)C)C(=O)C2)CC1=O
- outcome [1]: inactive
- outcome [2]: inactive
- Potency [4]: inactive
- Potency [5]: inactive
- outcome [6]: inactive
- outcome [7]: inactive
- Potency [19]: inactive
- outcome [9]: inactive
- outcome [10]: inactive
- outcome [11]: inactive
- Potency [12]: inactive
- outcome [13]: inactive
- Potency [14]: inactive
- outcome [15]: inactive
- outcome [16]: inactive
- Potency [20]: inactive
- activation [17]: 0.75% (inactive)
- outcome [18]: inactive
- viability change [18]: -6.78%

SMILES: Oc1ccc(O)cc1
- outcome [1]: inactive
- outcome [2]: inactive
- Potency [3]: 10.7 µM (active)
- Potency [4]: 10.4 µM (active)
- Potency [5]: 8.28 µM (active)
- outcome [6]: inactive
- outcome [7]: inactive
- Potency [8]: inactive
- outcome [9]: inactive
- outcome [10]: inactive
- outcome [11]: inactive
- Potency [12]: inactive
- outcome [13]: inactive
- Potency [14]: inactive
- outcome [16]: inactive
- activation [17]: 0.688% (inactive)
- outcome [18]: inactive
- viability change [18]: -9.14%

SMILES: COc1cc2c(cc1O)CC[C@@H]1[C@@H]2CC[C@]2(C)[C@@H](O)CC[C@@H]12
- outcome [1]: inactive
- outcome [6]: inactive
- outcome [7]: inactive
- Potency [8]: inactive
- outcome [9]: inactive
- Potency [12]: inactive
- outcome [13]: inactive
- Potency [14]: inactive
- outcome [16]: inactive

SMILES: Nc1cc(Cl)c(NC2=NCCN2)c(Cl)c1
- outcome [1]: inactive
- outcome [2]: inactive
- Potency [4]: inactive
- Potency [5]: inactive
- outcome [6]: inactive
- outcome [7]: inactive
- Potency [8]: inactive
- Potency [19]: inactive
- outcome [9]: inactive
- outcome [10]: inactive
- outcome [11]: inactive
- Potency [12]: inactive
- outcome [13]: inactive
- Potency [14]: inactive
- outcome [15]: inactive
- outcome [16]: inactive
- Potency [20]: inactive
- activation [17]: 1.12% (inactive)
- outcome [18]: inactive
- viability change [18]: 1.6%

SMILES: COc1c(C)c2c(c(O)c1C/C=C(\C)CCC(=O)O)C(=O)OC2
- outcome [15]: inactive

SMILES: CC(C)NC[C@@H](O)COc1cccc2ccccc12
- Potency [8]: inactive
- activation [17]: 1.94% (inactive)
